These results are taken from ChEMBL document CHEMBL1201862, “PubChem BioAssay data set” (2004).

The whole screen tested about 55,000 sequences, of which about 4,100 (7.5%) were called active. Rule as the data show it: active = GI50 up to about 1.1 µM and inactive = higher. The list is a sample of the results. Measured potencies and affinities stand elsewhere.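 These data come from cells grown in 96-well plates and exposed to compound for 48 hours at five concentrations. Abbreviation: GI50, concentration required for 50% inhibition of growth.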

For this assay, the system named is SF-539. The experiment in a line: NCI tumour cell line growth inhibition, 48 h.
Regarding “[Bis(aminomethyl)tetramethylenesilane]dichloropaltinum(II), CHEMBL2146205”, the GI50 came to 20.5 µM. In the case of “[Bis(aminomethyl)diethylsilane]tetrachloroplatinum(IV), CHEMBL2146203” it was 2.49 µM; in that of “[Bis(aminomethyl)pentamethylenesilane]tetrachloropaltinum(IV), CHEMBL2146204”, 0.558 µM. The same measure for “[Bis(aminomethyl)tetramethylenesilane]tetrachloropaltinum(IV), CHEMBL2146189”: 2.18 µM.

Substance “[Bis(aminomethyl)dimethylsilane]dichloroplatinum (II), CHEMBL2146201” registered a GI50 of 23.4 µM. In the case of “cis-Bis[[(trimethylsilyl)methyl]amino]tetrachloroplatinum(IV), CHEMBL2146191” it was 4.24 µM; in that of “[Bis(aminomethyl)dimethylsilane]tetrachloroplatinum(IV), CHEMBL2146190”, 4.99 µM. The same measure for “[Bis(aminomethyl)pentamethylenesilane]dichloropaltinum(II), CHEMBL2146202”: 1.48 µM; for “mu-(1,7-nanodiamine-N,N')bis-(cis-aminedichloroplatimum (II)), CHEMBL2146215”: 27.4 µM; for CISPLATIN, CHEMBL11359: 1.66 µM. Regarding “[Bis(aminomethyl)ethylmethylsilane]tetrachloroplatinum(IV), CHEMBL2146192”, the GI50 worked out at 3.05 µM.
